{"source": "PubChem BioAssay (Tox21)", "note": "Records with an inconclusive call do not appear. Calls of active or inactive are those of the source. The call rests on the fitted dose curve; in most records, active means well fitted activation curve with a large enough effect in the signal ratio in the repeat runs (not every such curve was filed as active); inconclusive means weak or mixed curves; inactive means flat fitted curve, though single readings scatter; the % refers to the signal ratio. On the % scale 0 is the no-effect control and ±100 the full control effect."}
{"assay": "qHTS assay to identify small molecule agonists of the hypoxia (HIF-1) signaling pathway (AID 1224846)", "conditions": "HRE-bla ME-180 cells, beta-lactamase ratio, 17 h; series mostly up to 76.8 µM; activation: at the top concentration", "text": "U.S. Tox21 Program National Center for Advancing Translational Sciences [NCATS] NIH Chemical Genomics Center [NCGC] U.S. Environmental Protection Agency [EPA] National Institutes of Environmental Health Sciences [NIEHS] National Toxicology Program [NTP] U.S. Food and Drug Administration [FDA] Tox21 Assay Overview: Hypoxia-inducible factor-1 (HIF-1) is the major hypoxia-regulated transcription factor that controls cellular responses to low oxygen concentration. HIF-1 is composed of two subunits: hypoxia responsive HIF-1-alpha and constitutively expressed HIF-1-beta, which is also known as aryl hydrocarbon receptor nuclear translocator. During hypoxic conditions, HIF-1-alpha heterodimerizes with HIF-1-beta and translocates into the nucleus where the HIF-1 complex binds to the hypoxia-response element (HRE) and activates expression of target genes such as VEGF (vascular endothelial growth factor). The HIF-1 pathway is essential to normal growth and development, and is involved in the pathophysiology of cancer, inflammation, and ischemia. Using a beta-lactamase reporter-gene under control of the hypoxia response element, a cell-based assay [CellSensor(TM) HRE-bla ME-180 from Life Technologies, Carlsbad, CA] was used to measure hypoxia-induced signaling. Tox21 10K library compounds were measured for their ability to induce the reporter gene activity.\nTox21 Assay Protocol Summary: HRE-bla ME-180 cells were dispensed at 2,000 cells per well in 6 uL of assay medium containing 0.5% dialyzed FBS into black wall/clear-bottom 1536-well plates using a Multidrop Combi (Thermo Scientific, Waltham, MA) dispenser. After the assay plates were incubated at 37C and 5% CO2 for 5 hrs, 23 nL of compounds dissolved in DMSO, positive controls or DMSO only was transferred to each well of the assay plate using a Pintool station (Kalypsys, San Diego, CA). The assay plates were incubated at 37C and 5% CO2 for 17 hrs. One uL of LiveBLAzerTM B/G FRET substrate (CCF4-AM) (Life Technologies) was added to each well using a Flying Reagent Dispenser (Aurora Discovery, San Diego, CA)."}
{"smiles": "Nc1c(CC(=O)O)cccc1C(=O)c1ccc(Br)cc1", "activation": "1.6% [at 35.5 µM] (inactive)"}
{"smiles": "O=C1CCCCCCCCCCCC(=O)OCCO1", "activation": "0.241% (inactive)"}
{"smiles": "O=C(NCC1CN(c2ccc(N3CCOCC3=O)cc2)C(=O)O1)c1ccc(Cl)s1", "note": "(stereo not given)", "activation": "-0.493% [at 35.5 µM] (inactive)"}
{"smiles": "O=P(O)(OCc1ccccc1)OCc1ccccc1", "activation": "-0.27% (inactive)"}
{"smiles": "CC(=O)[O][Al][O]C(C)=O", "activation": "0.193% (inactive)"}
{"smiles": "CCCCCC[C@@H](O)C/C=C\\CCCCCCCC(=O)OC", "activation": "-0.336% (inactive)"}
{"smiles": "Clc1ccc2c(c1)CCc1cccnc1C2=C1CCNCC1", "activation": "5.96% [at 35.5 µM] (inactive)"}
{"smiles": "COc1cc(Cl)c(OC)cc1N", "activation": "-1.43% (inactive)"}
{"smiles": "CCCCOC(=O)CCCCCCCC(=O)OCCCC", "activation": "-0.0453% (inactive)"}
{"smiles": "CC(C)(COC(=O)c1ccccc1)COC(=O)c1ccccc1", "activation": "0.0113% (inactive)"}
{"smiles": "CN(C)C(=O)NC1(c2ccccc2)CCN(CC[C@@]2(c3ccc(F)c(F)c3)CN(C(=O)c3ccccc3)CCO2)CC1", "activation": "-1.19% (inactive)"}
{"smiles": "CN1Cc2cc(C(=O)N3CCC(C4CCNCC4)CC3)ccc2NC(CC(=O)O)C1=O", "note": "(stereo not given)", "activation": "0.163% [at 35.5 µM] (inactive)"}
{"smiles": "COc1ccnc(CS(=O)c2nc3ccc(OC(F)F)cc3[nH]2)c1OC", "note": "(stereo not given)", "activation": "-1.26% [at 35.5 µM] (inactive)"}
{"smiles": "C/C=C/C(=O)CC", "activation": "-0.782% [at 15.8 µM] (inactive)"}
{"smiles": "C[C@@H](c1ncncc1F)C(O)(Cn1cncn1)c1ccc(F)cc1F", "note": "(stereo not given in full)", "activation": "2.1% [at 35.5 µM] (inactive)"}
{"smiles": "Cc1nn(C)c(Oc2ccccc2)c1/C=N/OCc1ccc(C(=O)OC(C)(C)C)cc1", "activation": "9.09% (inactive)"}
{"smiles": "O=[N+]([O-])c1ccc(NCCO)c(OCCO)c1", "activation": "0.101% (inactive)"}
{"smiles": "CCCCCCCCO[C@@H]1O[C@H](CO)[C@@H](O)[C@H](O)[C@H]1O", "activation": "-1.26% (inactive)"}
{"smiles": "O=C(OCCCCCCOC(=O)c1ccccc1)c1ccccc1", "activation": "-0.937% (inactive)"}
{"smiles": "CCCCO", "activation": "-0.0426% (inactive)"}
{"smiles": "Nc1cc(C(=O)O)c(O)c(S(=O)(=O)O)c1", "activation": "-0.0056% (inactive)"}
{"smiles": "CCCCCCOC(=O)NC(=N)c1ccc(NCc2nc3cc(C(=O)N(CCC(=O)OCC)c4ccccn4)ccc3n2C)cc1", "activation": "2.29% [at 35.5 µM] (inactive)"}
{"smiles": "CN1C[C@H]2c3ccccc3Oc3ccc(Cl)cc3[C@@H]2C1", "activation": "1.6% [at 35.5 µM] (inactive)"}
{"smiles": "CCOC(=O)Cc1cccc2ccccc12", "activation": "-0.116% (inactive)"}
{"smiles": "CC1(c2ccccc2)OC(C(=O)O)=CC1=O", "note": "(stereo not given)", "activation": "0.204% [at 35.5 µM] (inactive)"}
{"smiles": "COc1ccc(C(=O)N2CCN(CC(=O)N3CCOCC3)CC2)cc1", "activation": "0.284% [at 35.5 µM] (inactive)"}
{"smiles": "CN(C)CCOC(c1ccccc1)c1ccc(Br)cc1", "note": "(stereo not given)", "activation": "-1.23% [at 35.5 µM] (inactive)"}
{"smiles": "OC(CN1CCC(Cc2ccc(F)cc2)CC1)c1ccc(Cl)cc1", "note": "(stereo not given)", "activation": "2.91% [at 35.5 µM] (inactive)"}
{"smiles": "CCC(C)(C)CC", "activation": "-1.02% (inactive)"}
{"smiles": "CCCCC", "activation": "-0.915% (inactive)"}
{"smiles": "Cc1c(N)cccc1[N+](=O)[O-]", "activation": "0.0605% (inactive)"}
{"smiles": "C[N+]1(CC2COC(c3ccccc3)(C3CCCCC3)O2)CCCCC1", "note": "(stereo not given)", "activation": "-0.569% [at 35.5 µM] (inactive)"}
{"smiles": "CCNc1cc(O)ccc1C", "activation": "-1.44% (inactive)"}
{"smiles": "O=C(O)c1ccc(S(=O)(=O)O)cc1C(=O)O", "activation": "0.0959% (inactive)"}
{"smiles": "O=S(=O)(Oc1ccc(Cl)cc1)c1ccccc1", "activation": "1.49% (inactive)"}
{"smiles": "NCC(=O)O", "activation": "-0.806% [at 15.8 µM] (inactive)"}
{"smiles": "COc1cc2nc(Cl)nc(N)c2cc1OC", "activation": "-1.37% [at 35.5 µM] (inactive)"}
{"smiles": "CCN(CC)c1ccc2c(-c3ccccc3C(=O)O)c3ccc(=[N+](CC)CC)cc-3oc2c1", "activation": "0.817% (inactive)"}
{"smiles": "O=[N+]([O-])c1cccc(S(=O)(=O)O)c1", "activation": "1.78% (inactive)"}
{"smiles": "CCCCCCCCCCO[C@@H]1O[C@H](CO)[C@@H](O)[C@H](O)[C@H]1O", "activation": "0.744% (inactive)"}
